Results published in the supplement of paper PMC6555819.

Experiments:
Experiment in all cases: PBM binding z-score (relative to random genomic background probes); higher = stronger binding; sequences stand for … in GC…GCGATTGACAGCGTAGAATGAAGG
[1] = system: PPARg:RXRa DBDmut IVT, anti-RXR (DBD mutation: RXRa K156A/R161A, NR concentration 270 nM, RXRa partner concentration 90 nM)
In short: (§1)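 The probes on custom Agilent 4×180K protein-binding microarrays were double-stranded, with 34-nt variable regions bearing direct-repeat seeds, single-nucleotide variants, half-site ablations and random human genomic background sequences. Incubation lasted 1 h with ligand-free nuclear receptor dimers in PBS pH 7.4, 2% milk, 0.02% Triton X-100, 1 mM DTT, 0.2 mg/mL BSA and 0.4 mg/ml salmon testes DNA. Antibodies against each partner (one per run) detected bound dimers, and fluorescence scans were regression-normalized. Binding z-scores take the random background probes as reference.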

[2] = system: PPARg:RXRa IVT, anti-PPARg (NR concentration 270 nM, RXRa partner concentration 90 nM)
In short: as §1

[3] = system: PPARg DBDmut:RXRa IVT, anti-PPARg (DBD mutation: PPARg1 K132A/R137A, NR concentration 270 nM, RXRa partner concentration 90 nM)
In short: as §1

[4] = system: PPARg DBDmut IVT, anti-PPARg (DBD mutation: PPARg1 K132A/R137A, NR concentration 270 nM)
In short: as §1

[5] = system: PPARg homodimer (NR concentration 180 nM)
In short: as §1

[6] = system: PXR:RXRa (NR concentration 270 nM, RXRa partner concentration 90 nM)
In short: as §1

[7] = system: PXR homodimer (NR concentration 270 nM)
In short: as §1

[8] = system: RARa:RXR (NR concentration 270 nM, RXRa partner concentration 90 nM)
In short: as §1

[9] = system: RARa homodimer (NR concentration 270 nM)
In short: as §1

[10] = system: RARb:RXRa (NR concentration 270 nM, RXRa partner concentration 90 nM)
In short: as §1

[11] = system: RARb homodimer (NR concentration 270 nM)
In short: as §1

[12] = system: RARg:RXRa (NR concentration 270 nM, RXRa partner concentration 90 nM)
In short: as §1

[13] = system: RARg homodimer (NR concentration 270 nM)
In short: as §1

[14] = system: RXRa DBDmut IVT, anti-RXR (DBD mutation: RXRa K156A/R161A, NR concentration 90 nM)
In short: as §1

[15] = system: RXRa homodimer (NR concentration 180 nM)
In short: as §1

[16] = system: THRa:RXRa (NR concentration 90 nM, RXRa partner concentration 90 nM)
In short: as §1

[17] = system: THRa homodimer (NR concentration 90 nM)
In short: as §1

[18] = system: VDR homodimer (NR concentration 270 nM)
In short: as §1

Sequence	PBM binding z-score [1]	PBM binding z-score [2]	PBM binding z-score [3]	PBM binding z-score [4]	PBM binding z-score [5]	PBM binding z-score [6]	PBM binding z-score [7]	PBM binding z-score [8]	PBM binding z-score [9]	PBM binding z-score [10]	PBM binding z-score [11]	PBM binding z-score [12]	PBM binding z-score [13]	PBM binding z-score [14]	PBM binding z-score [15]	PBM binding z-score [16]	PBM binding z-score [17]	PBM binding z-score [18]
GCTTACGGGTCAAACGTTATAGCATGAATAGAAT	4.87	4.1	1.95	1.38	1.25	3.37	-0.15	4.41	0.0211	3.76	2.24	4.8	4.42	2.47	5.6	2.24	-0.707	1.11
TCGAGTAGGTTACCAATGGGGCAATCAGCTTTCT	3.39	2.82	0.0614	0.102	-0.476	0.111	-0.71	0.261	-0.846	0.959	0.687	1.67	0.463	0.325	0.707	0.302	-0.774	-0.712
CCTTACGGGTCAAGGTTATAGCACGGGTGGTACG	1.93	3.57	0.0487	-0.257	1.58	3.2	0.367	4.01	0.705	4.13	3.41	5	5.02	0.875	5.55	3.02	0.771	1.46
CGTCCAAGGTCAGAGAGGACAGTGAATGCCGAGT	2.32	2.3	-0.223	-1.03	2.09	3.22	4.69	2.69	0.425	4.64	4.12	4.57	5.67	2.6	3.68	3.67	2.08	2.85
TCATTTAGGTAATACAGGTGAAAGTCGGCATCTA	3.53	3.29	1.53	1.6	1.72	1.06	0.701	1.43	2.03	1.07	0.788	0.841	0.652	1.96	1.33	1.58	1	0.57
CTCGAAAGGTCTGTTGAGGTGAGTATACGGATAA	-0.464	0.358	0.678	0.237	0.0956	0.48	-0.39	1.61	-0.325	1.47	0.88	0.827	1.16	-0.237	0.536	4.3	1.12	-0.104
ATCTCTAGGGAAAAGTTCAGTGAATCCCGAGGAT	-0.096	1.64	0.313	0.383	0.686	1.42	0.706	0.616	0.196	1.77	2.03	1.23	1.69	0.323	0.636	0.24	-0.457	1.22
CGTCAAAGTTCCACTAAGGTAACGTAAAGCACGC	0.458	0.925	-0.504	0.445	0.404	0.17	0.428	2.22	0.139	0.704	0.376	0.418	0.398	0.475	0.357	4.02	1.69	0.238
ATCGAAAGGTCGACGAGGTGTGTATACACCGTTT	0.053	1.53	-0.0457	0.936	1.17	2.67	-0.171	2.91	0.322	3.74	2.54	4.07	3.97	1.18	4.14	2.22	-0.542	0.527
TCTCTGAGGACACGAAAGGTCAGAGCTCGACATC	1.67	2.12	0.453	1.37	2.33	4.09	0.562	4.33	0.907	4.2	4.78	4.77	5.31	1.55	3.99	4.45	4.15	1.21
TAGCCTAGGTCATTGCGCCAGTATAGTACGCATC	1.65	2.83	1.15	0.064	1.7	1.89	-0.0218	2.62	-0.455	3.7	2.53	3.8	3.99	1.74	3	2.8	1.07	1.54
CCGAGCAGGCCAATCTGGGTCACTCAAGGCTTGA	3.97	4.58	-1.06	-1.1	0.368	0.937	-0.646	1.17	-1.1	1.77	2.28	1.25	1.68	0.0945	1.15	3.72	0.404	0.347
TAGCCTAGGTCAGATCGCGCCAGTATACGCTATA	0.721	1.46	-0.73	0.133	0.207	0.262	-0.578	0.7	-0.794	2.95	1.68	2.64	3.2	-0.216	1.22	1.61	0.165	-0.0657
CCTCGGAGGACAACAGGAGGTGAGAGCTGCCAGA	0.262	0.245	-1.46	-1.64	-0.411	-0.513	-0.0477	-0.183	-0.132	1.13	1.05	0.71	1.35	-0.141	-0.117	1.44	0.525	-0.285
TCGAGTAGGTTCGGGGCATTCAGAATGGCGTCGA	0.529	-0.193	-0.804	-0.918	-0.546	-0.101	-0.4	-0.0228	-1.08	0.221	-0.0297	-0.387	-0.609	0.913	-0.159	0.428	-0.274	1.09
CGTCAAAGTTCAAGGTAAGGTAACAGAAAGCAGC	0.198	2.04	0.246	0.255	1.61	4.03	1.72	3.78	1.28	5.22	3.86	5.71	5.4	4.12	4.23	4.38	1.85	2.9
GCGACTGGGGCAAAGTAGGTTACCATAAGGTTGG	5.3	5.17	-0.411	-0.49	-0.0778	0.322	-0.231	0.681	-0.558	1.21	1.42	0.662	0.576	-0.138	0.504	2.09	0.208	0.042
TAGCCTAGGTCATGCGAGCCAGTATAGTGTCGGC	1.99	2.77	0.571	0.0763	1.17	1.38	-0.628	2.33	-0.182	3.72	2.67	3.75	3.79	0.876	3.03	2.98	1.03	0.235
ATCTCTAGGTAAAATTTCAGTGAATCCCGAGGAT	1.67	1.35	0.773	1.87	0.138	-0.0385	-0.0342	0.0546	0.744	0.377	-0.0962	0.558	0.537	0.113	0.367	0.328	0.331	-0.51
TCTTGTAGATCAAAGGTTAAGAACGCCGAAGCCT	2.38	3.76	0.351	0.234	1.19	2	0.16	2.42	0.244	1.86	1.51	1.82	0.951	0.794	3.38	1.53	-0.428	0.13
GCTATTAGTTGAAAGGGCTACCGAATGATTCTCG	0.511	-0.182	-0.304	0.104	0.707	-0.465	-0.174	-0.0219	0.6	0.408	0.228	-0.023	0.197	0.703	0.0628	-0.589	-0.623	-0.485
TCTTGTAGATCAAATGTTAAGAAAGCCGAAGCCT	2.21	0.573	0.744	0.647	0.284	0.199	0.012	0.519	0.868	-0.134	-0.797	-0.173	-0.241	1.15	0.176	-0.551	-0.39	-0.522
CAAACTAGGTCAAATGTCAAAGTCGAGCCAACCA	8.77	8.6	1.94	1.58	2.71	3.16	0.325	4.96	1.02	4.26	3.4	5.2	5.17	2.58	5.14	3.36	0.944	1.05
CGAACGACGGCATGAGTTGATAGCAAATGCCGAT	-1.05	-1.08	-1.17	-0.517	-0.497	-0.722	-0.155	-0.909	-0.629	-1.05	-1.1	-0.397	-0.191	-0.218	-0.57	-0.799	-1.12	-0.0876
CCGACTGGGGCCAAGGTTACCATACTCAGTACGA	0.261	1.58	-1.03	-0.715	0.238	0.644	0.142	1.14	-0.0443	1.77	1.87	0.875	1.17	0.424	1.12	1.88	1.07	0.551
TAGCCTAGGGCATGCGGGCCAGTATAGTGTCGGC	-0.968	0.354	-0.499	-1.43	-1.51	-0.802	-0.955	-0.692	-0.647	0.881	0.409	0.0659	0.455	-1.55	-0.233	-0.465	-1.1	-0.907
ATACCAAGGTGATCGTGAGGTCGTTGAGACTAAC	0.478	1.15	0.272	-0.217	0.626	2.93	1.28	1.91	0.197	1.39	1.66	2.25	0.747	0.611	1.66	3.4	2.38	2.82
TCATATAAGTAATACAGGTGAAAGTCGGCATCTA	3.37	1.87	0.985	0.83	1.07	0.888	0.782	1.1	1.95	0.567	0.481	0.675	0.621	2.03	1.42	0.662	0.191	0.605
AGTCAAAGTTGACTAGGTAACGTAAGATTCAGCT	1.93	2.8	0.549	0.744	-0.383	-0.11	-0.595	0.0496	-0.0612	1.13	0.0886	0.519	0.771	0.028	0.242	0.477	-0.555	-0.638
